# Inconclusive results are not listed. Where a call stands in place of a potency, no number is given. Activity calls are given as the source filed them. Calls follow the shape of the dose curve; as a rule, active = well fitted inhibition curve with a large enough effect; inconclusive = small, poorly fitted or top-dose-only effect; inactive = flat fitted curve, though single readings scatter.
# Columns and labels:
# Experiment in all cases: qHTS profiling for inhibitors of Plasmodium falciparum proliferation (AID 504749); also: nearly all actives have a fitted effect of over 60% in size
# Settings in all cases: P. falciparum in erythrocytes, SYBR Green DNA, 72 h; series mostly up to 28.7 µM
# CP262 = tested on: CP262
# How it was run: (§1)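 Parasite proliferation within erythrocytes, 72 h exposure. Endpoint: SYBR Green I fluorescence after overnight lysis at room temperature. Controls: 0.29 uM artemisinin, DMSO.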
# CP266 = tested on: CP266
# How it was run: as §1
# CP269 = tested on: CP269
# How it was run: as §1
# CP297 = tested on: CP297
# How it was run: as §1
# CP315 = tested on: CP315
# How it was run: as §1
# CP329 = tested on: CP329
# How it was run: as §1
# DFO2036 = tested on: DFO2036
# How it was run: as §1
# ECU = tested on: ECU
# How it was run: as §1
# CP265 = tested on: CP265
# How it was run: as §1
# CP268 = tested on: CP268
# How it was run: as §1
# CP286 = tested on: CP286
# How it was run: as §1
# CP291 = tested on: CP291
# How it was run: as §1
# CP305 = tested on: CP305
# How it was run: as §1
# CP325 = tested on: CP325
# How it was run: as §1
# CP335 = tested on: CP335
# How it was run: as §1
# DIV14 = tested on: DIV14
# How it was run: as §1
# DIV17 = tested on: DIV17
# How it was run: as §1
# DIV30 = tested on: DIV30
# How it was run: as §1
# Dd2 = tested on: Dd2
# How it was run: as §1
# CP260 = tested on: CP260
# How it was run: as §1
# Potency is read from the fitted curve at half-maximal effect.
SMILES,Potency (CP262),Potency (CP266),Potency (CP269),Potency (CP297),Potency (CP315),Potency (CP329),Potency (DFO2036),Potency (ECU),Potency (CP265),Potency (CP268),Potency (CP286),Potency (CP291),Potency (CP305),Potency (CP325),Potency (CP335),Potency (DIV14),Potency (DIV17),Potency (DIV30),Potency (Dd2),Potency (CP260)
CN(C)CCN(Cc1ccccc1)c1ccccn1,inactive,inactive,inactive,inactive,inactive,inactive,inactive,inactive,,,,,,,,,,,,
CC1(C)OC(=O)NC1=O,inactive,inactive,inactive,inactive,inactive,inactive,inactive,inactive,inactive,inactive,inactive,inactive,inactive,inactive,inactive,inactive,inactive,inactive,inactive,
CN(C)CCCN1c2ccccc2Sc2ccc(Cl)cc21,inactive,inactive,,,inactive,,inactive,,,,12.6 µM (active),,,,13.5 µM (active),3.01 µM (active),4.78 µM (active),9.53 µM (active),,
Oc1ccc(C(O)CNCCCCCCNCC(O)c2ccc(O)c(O)c2)cc1O (stereo unspecified),inactive,,,,,,inactive,,,,7.08 µM (active),,,,9.53 µM (active),10.7 µM (active),15.1 µM (active),,10 µM (active),7.94 µM (active)
O=S(=O)(O)c1cc(I)c(O)c2ncccc12,inactive,inactive,inactive,inactive,inactive,inactive,inactive,inactive,inactive,inactive,inactive,inactive,inactive,inactive,inactive,inactive,inactive,inactive,inactive,
COCCOC(=O)C1=C(C)NC(C)=C(C(=O)OC/C=C/c2ccccc2)C1c1cccc([N+](=O)[O-])c1 (stereo unspecified),,inactive,,,,,,10 µM (active),,,,,,,9.53 µM (active),13.5 µM (active),8.49 µM (active),,12.6 µM (active),
CC(C(O)c1ccc(O)cc1)N1CCC(Cc2ccccc2)CC1 (stereo unspecified),,,12 µM (active),,,,,,,15.1 µM (active),,16.9 µM (active),15.1 µM (active),15.1 µM (active),10.7 µM (active),13.5 µM (active),15.1 µM (active),,8.91 µM (active),
CC(CN1c2ccccc2Sc2ccccc21)N(C)C (stereo unspecified),inactive,inactive,inactive,,inactive,inactive,inactive,inactive,,inactive,inactive,inactive,,inactive,inactive,inactive,inactive,inactive,,
Cc1ccc2nc(N)[nH]c(=O)c2c1Sc1ccncc1,,inactive,,inactive,inactive,,10 µM (active),,10 µM (active),,2.82 µM (active),,,,,,,inactive,11.2 µM (active),11.2 µM (active)
CC(C)(C)C(=O)NCCCC(=O)O,inactive,inactive,inactive,inactive,inactive,inactive,inactive,inactive,inactive,inactive,inactive,12 µM (active),inactive,inactive,inactive,inactive,inactive,inactive,inactive,

# From PubChem BioAssay (NCATS)
